Over roughly 1,200 compounds, “% viability” has its median near 1; the lowest 2% begin near 0.27. This is one part of a sample in which the lowest values are shown more often than they occur. The numbers are fractions of the control, whatever unit the source prints.
Each compound was assayed on S. rosetta (SrEpac culture). Settings: flow cytometry, 24 h, high-nutrient medium; 10 µM.

Row | SMILES | % viability
1 | CCCc1cc(-c2cncc(OCC(N)Cc3c[nH]c4ccccc34)c2)cc2c(C)n[nH]c12 (stereo not shown) [KMS_217] | 0

Source: PMC11984502, “A stress-responsive p38 signaling axis in choanoflagellates” (RSC Chemical Biology, 2025)
